Assay outcomes (PubChem)
This is a sample that favours compounds with a hit; in the whole collection about 3.5% have one here.
GPR151 activ – human GPR151 activation. Q8TDV0. PathHunter beta-arrestin GPR151 cells, luminescence. activation, % at 11.2 µM. hit rate 1% among 650,000; in the data active = activation above about 4.9%
MITF inh – inhibitors of human MITF; hit rate 0.91% among 650,000; O75030; AlphaScreen MITF homodimerization, bead proximity signal; inhibition, % at 2.6 µM; in the data active = inhibition above about 50%
Target sequence (O75030 whole entry, looked up): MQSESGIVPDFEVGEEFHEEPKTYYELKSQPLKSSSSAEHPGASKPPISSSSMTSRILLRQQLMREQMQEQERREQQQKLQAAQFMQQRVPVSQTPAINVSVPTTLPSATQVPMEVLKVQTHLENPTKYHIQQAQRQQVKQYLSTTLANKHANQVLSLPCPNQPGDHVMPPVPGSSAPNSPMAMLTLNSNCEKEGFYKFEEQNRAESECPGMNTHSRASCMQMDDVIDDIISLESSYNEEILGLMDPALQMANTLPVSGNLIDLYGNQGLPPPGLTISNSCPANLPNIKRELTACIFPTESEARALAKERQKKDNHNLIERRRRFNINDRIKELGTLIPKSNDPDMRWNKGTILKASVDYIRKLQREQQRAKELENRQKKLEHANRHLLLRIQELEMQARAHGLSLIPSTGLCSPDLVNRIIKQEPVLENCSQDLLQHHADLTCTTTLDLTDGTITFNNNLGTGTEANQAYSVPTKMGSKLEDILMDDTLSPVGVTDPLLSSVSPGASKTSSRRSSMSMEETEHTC
FBW7 activator – activators of human E3 ligase FBW7; hit rate 0.13% among 650,000; normalized activity (activation), % at 26.1 µM; AlphaScreen FBW7–phospho-cyclin E peptide binding, activator screen; AID 1259310; in the data active = normalized activity above about 1.9%;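 also: purified mutant Fbw7 with reduced substrate affinity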
TEAD-YAP inh – TEAD-YAP interaction inhibition. HEK-TIYL cells, TEAD-Gal4/YAP UAS-luciferase luminescence. inhibition, % at 9.12 µM. hit rate 1.4% among 640,000; in the data active = inhibition above about 32%
Each line names hits and unclear results; the compound was inactive in the other large screens.

Cc1ccc(Sc2cc(C(=O)NC3CCC(C)CC3)c3ccccc3n2)cc1 (configuration not stated)	none
CC(C)OCc1c(C(=O)O)oc2ccccc12	none
COc1ccc(Cl)cc1C(=O)Nc1nc2ccccc2[nH]1	TEAD-YAP inh 66
COc1ccc2nc3c(cc2c1)c(N)nn3C(=O)c1cc(OC)c(OC)c(OC)c1	TEAD-YAP inh 62
N#Cc1c(-c2ccco2)cc(C2CC2)nc1N	none
O=C(Nc1cccc(OC(=O)c2ccc(Br)c(S(=O)(=O)N3CCCCC3)c2)c1)c1ccc(Br)cc1	none
COc1ccc(Nc2cc(C)c3c(O)cccc3n2)cc1	TEAD-YAP inh 38
O=C(Nc1cccc(Br)c1)C1CC(=O)N(Cc2ccc(Cl)cc2)C(=Nc2ccccc2)S1 (configuration not stated)	none
CCOc1ccc(NC(=O)CSc2nc3ccccc3c(=O)n2NC(=O)c2ccc(OC)cc2)cc1	TEAD-YAP inh 54
CCOC(=O)c1c(Cl)nc(Cl)c(Cl)c1Nc1ccc(OC(F)(F)F)cc1	TEAD-YAP inh 51
O=C(O)COc1ccccc1/C=C1/C(=O)NC(=O)N(c2ccccc2F)C1=O	none
O=C(N/N=C/c1ccco1)c1cc(O)c(O)c(O)c1	MITF inh 87
O=C(NCC1CCCCC1)C1CCCN(c2ncccn2)C1 (configuration not stated)	none
CCC1=NN2C(=N)/C(=C\c3cccc(OCCOc4cc(C)ccc4C)c3)C(=O)N=C2S1	MITF inh 63
O=C(CSc1nnc2c(n1)[nH]c1ccccc12)Nc1ccc(Br)cc1	none
CCc1cc(NCc2ccco2)n2nc3nc(C)cc(C)c3c2n1	FBW7 activator 252
O=C(O)c1ccc(C2CC2(Cl)Cl)cc1 (configuration not stated)	none
O=C(CCC1=NNC(=O)CC1)NCCN1Cc2ccccc2OC(c2ccccc2F)C1 (configuration not stated)	none
Cc1cc(-c2csc(N)n2)c(C)n1CC1COc2ccccc2O1 (configuration not stated)	none
O=C1CSC(c2ccc(Cl)cc2Cl)N1c1ccc(Cl)cn1 (configuration not stated)	none
Oc1ccccc1/C=N/c1ccnn1-c1ccccc1	TEAD-YAP inh 32
O=C(O[C@@H]1Cc2c(O)cc(O)cc2O[C@@H]1c1cc(=O)c(O)c2c(O)c(O)cc([C@H]3Oc4cc(O)cc(O)c4C[C@H]3O)c2c1)c1cc(O)c(O)c(O)c1	MITF inh 106
N#Cc1cccc(NC(=O)CSc2nc3ccccc3s2)c1	none
COc1cc(/C=C\C(=O)Nc2c3c(nn2-c2ccc(C)cc2C)CSC3)cc(OC)c1OC	none
CC(=O)c1cccc(-c2cc(Nc3ccc(N4CCOCC4)cc3)nc(N)n2)c1	TEAD-YAP inh 46
CC1=Nc2cc(C(=O)NCCCOC(C)C)ccc2Sc2ccccc21	TEAD-YAP inh 38
Cc1ccc(NC(=O)c2cnn3c(C(F)(F)F)cc(-c4ccco4)nc23)cc1	none
COc1ccc(N(Cc2ccccc2)C(=O)c2nc(S(C)(=O)=O)ncc2Cl)cc1	TEAD-YAP inh 98
CCOc1ccc(S(=O)(=O)n2cnc3cc(C)c(C)cc32)cc1	TEAD-YAP inh 34
COc1ccc(CNC(=O)CCCc2ccccc2)cc1	none
CC(C)Oc1ccc(Br)cc1C(=O)N/N=C/c1ccc2c(c1)OCO2	TEAD-YAP inh 39.6
OCc1ccc(-c2cnc3ccc(NCc4ccc(F)cc4)nn23)cc1	none
CCOC(=O)c1sc(N)c(C#N)c1CSc1nnc(-c2ccc(OC)c(OC)c2)o1	TEAD-YAP inh 44
c1cn(-c2ccc(Nc3nccc(Nc4ccc5c(c4)OCO5)n3)cc2)cn1	TEAD-YAP inh 36
COc1ccc(-c2nc(NCc3ccccc3)c3ncn(-c4ccccc4)c3n2)cc1	none
Cc1nc2ccc(NC(=O)CSc3nccc(-c4ccc(F)cc4)n3)cc2[nH]1	none
CNC(=O)NC(=O)C(C)N1CCN(c2ccccn2)CC1 (configuration not stated)	none
COc1ccc(CCNC(=O)c2ccc3c(c2)CC(c2nc4ccc(-c5ccnc(N)n5)cc4[nH]2)CO3)cc1 (configuration not stated)	FBW7 activator 5.8, TEAD-YAP inh 41
C=CCn1cc(CN2CCc3c(nc(N4CCOCC4)[nH]c3=O)C2)c2ccccc21	none
O=C(Nc1cccc(-c2nc3ccccc3[nH]2)c1)c1cccc2nccnc12	TEAD-YAP inh 33.8
CCC(CO)Nc1ccc2ncc(-c3ccc(C(C)=O)s3)n2n1 (configuration not stated)	TEAD-YAP inh 47
CCN(CC)C(=O)c1ccc2nc(NC(=O)c3ccc(OC(C)=O)cc3)sc2c1	FBW7 activator 2.0, TEAD-YAP inh 78
CC[n+]1c(/C=C(/C)OC)sc2ccccc21	TEAD-YAP inh 33
Cc1ccc(Cn2c(CN(C)Cc3ccccc3)nc3c2c(=O)n(C)c(=O)n3C)cc1	none
COc1ccccc1C1CC(=O)Nc2cc(C)c(C)cc21 (configuration not stated)	TEAD-YAP inh 57
COC(=O)c1ccc(/C=N/Nc2nnnn2-c2ccccc2)cc1	none
Cc1ccc(-n2nnnc2Cc2nnnn2-c2ccc(C)cc2)cc1	none
CCOc1ccc(C2C=C(c3ccc(CC)cc3)Nc3ncnn32)cc1OC (configuration not stated)	TEAD-YAP inh 37
CCCc1nc2ccccc2n1C(=O)/C=C\C(=O)O	none
CC(C)CC1c2[nH]c3ccccc3c2CCN1C(=O)c1csnn1 (configuration not stated)	TEAD-YAP inh 39.8
C=CCN(CC=C)CCOc1ccc(C)cc1OC	none
N[C@@H]1CC[C@H](C(=O)Nc2ccc3[nH]ncc3c2)C1	none
CN1CCN(c2ccc(-c3cccc(C(=O)NCc4nc5ccccc5[nH]4)c3)cc2)CC1	TEAD-YAP inh 68
COCCn1ccc2c(OCC(=O)Nc3ccc(C)cc3)cccc2c1=O	none
O=C(Cn1nnc(-c2ccccc2)n1)N/N=C/c1cc(Cl)ccc1O	MITF inh 57
COCCNC(=O)CC(NS(=O)(=O)c1ccc(Cl)cc1)c1ccc(OC)cc1 (configuration not stated)	none
COc1ccc(C(=O)Nc2ccccc2[N+](=O)[O-])cc1Cl	none
OCCNc1nc(Nc2ccncn2)nc2c1ncn2-c1ccccc1	none
Cc1ccc(C)c(N2CCN(Cc3cccnc3)CC2)c1	none
Cc1cc(C(=O)CSc2nnc(N)s2)c(C)n1Cc1cccs1	TEAD-YAP inh 58.4
CCC(=O)Oc1ccc(-c2cnc3ccccc3n2)cc1	TEAD-YAP inh 41
Oc1cccc2ccc(/C=C/c3cc4c(cc3Cl)OCO4)nc12	TEAD-YAP inh 68
Cc1cc(Nc2ccc3c(c2)OCO3)nc(-n2nc(C)cc2C)n1	TEAD-YAP inh 61
COc1ccc(-c2nc(N)n(C(=O)c3ccccc3OC)n2)cc1	TEAD-YAP inh 40
Cc1ccc(-c2nc(-c3ccccn3)no2)cc1	TEAD-YAP inh 95
NS(=O)(=O)c1ccc(N=Cc2c(O)n(Cc3ccco3)c(=O)[nH]c2=O)cc1	MITF inh 78.7
Cc1c(CN2CCc3c(nc(N4CCCCC4)[nH]c3=O)C2)c(=O)n(C)c(=O)n1C	none
Cc1[nH]n(-c2ccccc2)c(=O)c1/C=N/Nc1nncc(-c2ccccc2)n1	TEAD-YAP inh 42
Cc1nc2ccccc2c2c1CC(C(C)(Cl)Br)O2 (configuration not stated)	TEAD-YAP inh 34
